Assay outcomes (PubChem BioAssay)
Most compounds without a hit are left out; they make up all but 21% or so of the library.
TDP1 cell noCPT – qHTS for Inhibitors of human tyrosyl-DNA phosphodiesterase 1 (TDP1): qHTS in cells in absence of CPT; DT40 Tdp1-/- hTDP1 cells, no CPT, ATP luminescence, 48 h; Potency, µM (doses to about 46.2 µM), without a hit: top-dose activity change, negative = growth inhibition, actives largely listed as inhibitors; actives 15% (n = 420,000); note: potency is the fitted concentration of half-maximal effect; nearly all actives have a fitted effect of over 55% in size
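Camptothecin absent (DMSO only). Human TDP1-complemented DT40 knockout cells, 400 cells/well, 37 °C for minimum 48 hr; ATP measured via CellTiter-Glo, 30 min dark incubation, luminescence.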
Gal4-VP16 FLuc – VP16 counterscreen qHTS for inhibitors of ROR gamma transcriptional activity | Potency, µM (top dose mostly 53.6 µM), inactives show at the highest dose activity, negative = inhibition, actives largely listed as inhibitors | actives 3.5% (n = 310,000) | AID 2546, 2010 | Drosophila S2 Gal4-VP16 UAS-luciferase, luminescence, 20 h;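 note: Gal4-VP16 expression switched on by copper sulfate through the metallothionein promoter; potency is the fitted concentration of half-maximal effect; nearly all actives have a fitted effect of over 50% in size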
IL-1B inflam inh – qHTS for Inhibitors of Inflammasome Signaling: IL-1-beta AlphaLISA Primary Screen | THP-1 LPS/ATP IL-1B secretion, AlphaLISA, 16 h; active compounds read low | activity change, % at 57.5 µM | actives 4.7% (n = 360,000) | AID 743279, 2014; in the data active = activity change below about -50%; inconclusive = mostly about -30% to -49%
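Secreted IL-1B measured by AlphaLISA bead assay after 16 h compound exposure of THP-1 cells; compounds (final up to 57.5 uM) added 1 h before LPS (250 ng/mL) and ATP (1.25 mM) stimulation; lower signal means less secretion.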
DT40 TDP1 CPT – qHTS for Inhibitors of human tyrosyl-DNA phosphodiesterase 1 (TDP1): qHTS in cells in presence of CPT; Potency, µM (titrated, usually from 46.2 µM), without a hit: top-dose activity change, negative = growth inhibition, usual class: inhibitors; chicken DT40 Tdp1-/-;hTDP1 cells + 20 nM CPT, ATP luminescence, 48 h; actives 12% (n = 420,000); note: potency is the fitted concentration of half-maximal effect; nearly all actives have a fitted effect of over 55% in size
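Chicken DT40 Tdp1-/- cells stably complemented with human TDP1 were seeded at 400 cells/well in medium containing 20 nM camptothecin, exposed to pin-transferred compounds, and grown at 37 °C for at least 48 hr. Viability was read as ATP luminescence.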
RORgamma inh – qHTS for inhibitors of ROR gamma transcriptional activity; Drosophila S2 Gal4-RORgamma UAS-luciferase reporter, 20 h; actives 5.4% (n = 310,000); AID 2551, 2010; Nuclear receptor ROR-gamma (Mus musculus), P51450; Potency, µM (series often up to 53.6 µM), for the others: at the highest dose activity change, negative = inhibition, actives largely listed as inhibitors; note: potency is the fitted concentration of half-maximal effect; nearly all actives have a fitted effect of over 60% in size
Target sequence (P51450 whole entry, looked up, the tested form may be a part): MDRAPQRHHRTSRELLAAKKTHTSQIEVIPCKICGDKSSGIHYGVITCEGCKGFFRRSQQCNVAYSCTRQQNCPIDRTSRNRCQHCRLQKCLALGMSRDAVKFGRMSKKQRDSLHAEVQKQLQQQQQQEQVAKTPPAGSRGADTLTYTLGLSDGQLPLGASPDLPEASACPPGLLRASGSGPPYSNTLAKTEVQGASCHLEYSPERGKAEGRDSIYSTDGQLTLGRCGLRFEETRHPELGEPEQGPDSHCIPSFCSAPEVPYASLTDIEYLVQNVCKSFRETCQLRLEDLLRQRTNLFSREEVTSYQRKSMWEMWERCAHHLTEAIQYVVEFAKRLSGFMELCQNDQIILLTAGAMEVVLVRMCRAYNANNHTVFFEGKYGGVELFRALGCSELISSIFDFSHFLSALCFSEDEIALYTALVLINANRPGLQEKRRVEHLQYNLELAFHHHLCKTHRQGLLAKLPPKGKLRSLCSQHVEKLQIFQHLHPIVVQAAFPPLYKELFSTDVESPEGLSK
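Compounds are pin-transferred onto Drosophila Schneider cells expressing a copper-inducible Gal4–ROR gamma transactivation domain fusion. After 1 hr, copper sulfate is added to 700 uM final; luciferase is read 20 hr later.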
ELG1 DNA repair – qHTS screen for small molecules that inhibit ELG1-dependent DNA repair in human embryonic kidney (HEK293T) cells expressing luciferase-tagged ELG1. Potency, µM (titrated, usually from 46.1 µM), for the others: top-dose activity change, negative = inhibition, usual class: inhibitors. actives 2.3% (n = 330,000). HEK293T ELG1-luciferase reporter, luminescence, 16 h; DNA damage induced by 5-fluorouridine; note: potency is the fitted concentration of half-maximal effect; nearly all actives have a fitted effect of over 55% in size
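Luminescence from the luciferase reporter, measured 30 min after ONE-Glo reagent at room temperature, was the read-out. Beforehand, 2,000 cells per well were exposed for 16 hr at 37 °C to 5-fluorouridine together with compound or vehicle.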
* marks the source's active call; other numbers are inactive results; ? = inconclusive; · = no result shown. Unless noted, calls come from the whole dose curve; as a rule, active = well fitted curve in the direction sought with a large enough effect; inconclusive = small, poorly fitted or top-dose-only effect, or another doubt; inactive = no such curve, though single readings can be large; an effect the other way counts as inactive or inconclusive. % is set by controls: 0 for no effect and ±100 for the full control effect.

SMILES	TDP1 cell noCPT	Gal4-VP16 FLuc	IL-1B inflam inh	DT40 TDP1 CPT	RORgamma inh	ELG1 DNA repair
CC(C)N(C(=O)[C@H]1C[C@H](CC(=O)NCCC2=CCCCC2)C(=O)N2CCc3c([nH]c4cc(-c5ccco5)ccc34)[C@]12C)C(C)C	?	·	-69*	?	·	-12%
N#Cc1c2c(c(Cl)n3c1nc1ccccc13)CCCC2	0.89µM*	·	·	0.71µM*	·	·
CCc1cccc(NC(=O)C2CCCN(S(=O)(=O)c3cccs3)C2)c1 (stereo not drawn)	13µM*	4%	-16	16µM*	23%	0%
O=S1(=O)CCN(c2ccccc2CC(c2c[nH]c3ccccc23)c2c[nH]c3ccccc23)CC1	13µM*	·	-11	8.2µM*	·	·
CC1(C)CC(=O)c2c(O)cc(OCC(=O)Nc3ccc(CCO)cc3)cc2O1	21µM*	-6%	-13	15µM*	38%	?
O=C(C[n+]1ccccc1)NNc1ccccc1	-15%	·	10	-1%	·	-3%
COc1ccc(N2CCN(C(=O)c3ccc(C)cc3)CC2)c([N+](=O)[O-])c1	?	-5%	-4	?	?	-15%
CN(C(=S)NC(=O)c1ccccc1)C1CCCCC1	?	1.3µM*	-18	?	1.1µM*	?
Oc1ccc(-c2nc3ccccc3s2)c(O)c1	-3%	?	33	4%	-29%	?
O=C(NCC1(c2ccccc2)CCCC1)c1ccc(Br)o1	23µM*	-8%	-21	?	26%	8%
O=C(O)/C=C/c1cn(-c2ccccc2)nc1-c1cc2ccccc2oc1=O	17%	5%	44	-22%	20%	?
CC(C)NC(=O)C1(C)CN(S(C)(=O)=O)CC(=O)N1CC(F)(F)F (stereo not drawn)	22%	·	-13	24%	·	·
Cc1ccc([N+](=O)[O-])cc1S(=O)(=O)Nc1cccc(S(=O)(=O)Nc2ccccc2C(=O)O)c1	11%	·	19	-8%	·	0%
O=c1cnnc(N/N=C/c2ccccn2)[nH]1	3.3µM*	8%	187	4.6µM*	-1%	?
CC[C@H](C)[C@H](NC(=O)[C@H](CCC(=O)O)NC(=O)[C@@H](N)CO)C(=O)N[C@@H](CCC(N)=O)C(=O)N[C@@H](CC(C)C)C(=O)N[C@@H](CCSC)C(=O)N[C@@H](Cc1cnc[nH]1)C(=O)N[C@@H](CC(N)=O)C(=O)N[C@@H](CC(C)C)C(=O)NCC(=O)N[C@@H](CCCCN)C(=O)N[C@@H](Cc1cnc[nH]1)C(=O)N[C@@H](CC(C)C)C(=O)N[C@@H](CC(N)=O)C(=O)N[C@@H](CO)C(=O)N[C@@H](CCSC)C(=O)N[C@@H](CCC(=O)O)C(=O)N[C@@H](CCCNC(=N)N)C(=O)N[C@H](C(=O)N[C@@H](CCC(=O)O)C(=O)N[C@@H](Cc1c[nH]c2ccccc12)C(=O)N[C@@H](CC(C)C)C(=O)N[C@@H](CCCNC(=N)N)C(=O)N[C@@H](CCCCN)C(=O)N[C@@H](CCCCN)C(=O)N[C@@H](CC(C)C)C(=O)N[C@@H](CCC(N)=O)C(=O)N[C@@H](CC(=O)O)C(=O)N[C@H](C(=O)N[C@@H](Cc1cnc[nH]1)C(=O)N[C@@H](CC(N)=O)C(=O)N[C@@H](Cc1ccccc1)C(=O)O)C(C)C)C(C)C	·	-7%	·	·	9%	·
COc1ccc(NC(=O)COc2cc(O)c3c(c2)OC(C)(C)CC3=O)cc1	?	-8%	-19	?	18%	-19%
Cc1nc(N2CCN(C(=O)c3ccco3)CC2)c(C#N)c2c1CCCC2	?	?	-84*	0%	-16%	-16%
COc1ccc(NC(=O)CSc2c3c(nc4ccccc24)CCC3)cc1Cl	-73%	·	·	0.58µM*	·	·
Cc1ccc(OCCNC(=O)c2cccc(Oc3ccc(C(F)(F)F)cc3[N+](=O)[O-])c2)cc1	16µM*	-17%	-11	?	12%	?
COc1ccccc1C(=O)NC(=S)Nc1ccc(N2CCN(C(=O)c3ccco3)CC2)cc1	15µM*	10µM*	?	?	-13%	13µM*
Cc1cc(Cl)ccc1NNC(N)=S	-27%	?	-13	-24%	?	8%
CC(c1ccccc1)n1c(SCC(=O)N2CC(=O)Nc3ccccc32)nc2ccccc2c1=O (stereo not drawn)	21µM*	-8%	-3	26µM*	34%	?
COc1ccc(/C=N/NC(=O)c2ccccc2O)cc1CSc1ccccn1	-10%	?	0	-5%	16µM*	12%
CN1C(=O)/C(=C/c2ccccc2F)Sc2ccc(C(=O)NCC3CCCO3)cc21 (stereo not drawn)	?	-9%	?	23µM*	16%	?
O=C(c1ccco1)N1CCC2(CC1)CCN(c1cccc(-c3ccccc3)c1)CC2	?	12%	·	?	22%	·
SMILES	TDP1 cell noCPT	Gal4-VP16 FLuc	IL-1B inflam inh	DT40 TDP1 CPT	RORgamma inh	ELG1 DNA repair
CCc1ccc(S(=O)(=O)c2cn(C)c3cc(N4CCCCC4C)c(F)cc3c2=O)cc1 (stereo not drawn)	15µM*	·	·	?	·	·
COc1ccc(N(C(=O)Cn2nnc(-c3ccc(Cl)cc3)n2)C(C(=O)NCC2CCCO2)c2ccc(C)cc2)cc1 (stereo not drawn)	-73%	-11%	-1	-78%	-15%	7%
Cc1nc2nc(C)c(NS(=O)(=O)c3ccc(C4CCCCC4)cc3)c(=O)n2[nH]1	-10%	-7%	19	6%	-6%	-4%
COc1cccc(NC(=O)CCC2CCN(C(=O)C(OC)c3ccccc3)CC2)c1 (stereo not drawn)	21µM*	·	-4	16µM*	·	·
CN(CC(=O)Nc1cccc(S(=O)(=O)N2CCCC2)c1)CC(=O)Nc1ccc(Cl)c(C(F)(F)F)c1	16µM*	·	-66*	?	·	15µM*
CN(C)S(=O)(=O)N1CCN(c2ccnc3cc(Cl)ccc23)CC1	13µM*	-4%	?	23µM*	14%	?
CCOC(=O)c1sc(NC(=O)CSc2nc3c(cc2C#N)CCCCCC3)c(C#N)c1C	26µM*	5%	28	16µM*	-11%	?
O=C(NCC(=O)N(c1cccc(F)c1)C(C(=O)NCC1CCCO1)c1ccccc1)c1ccco1 (stereo not drawn)	-8%	3%	-2	2%	6.3µM*	-24%
CCCCn1c(N)c(N(CC)C(=O)c2ccccc2F)c(=O)[nH]c1=O	0%	7%	5	7%	1%	-3%
Cc1cc(Nc2ccccc2)nc2cc(O)ccc12	-27%	-12%	29	-28%	?	?
CN(CCO)c1c2c(nc3cc(-c4cccc(F)c4)nn13)CCCC2	21µM*	-6%	-25	?	28%	?
CC1CCC(CN2C(Nc3ccccc3)=NC[C@@H]2Cc2ccccc2)CC1 (stereo partly drawn)	7.3µM*	·	-23	?	·	-17%
O=C(NCc1ccccc1)c1cc(C2COCCN2C(=O)c2cccs2)on1 (stereo not drawn)	-21%	·	-13	-21%	·	·
CCOc1ccc(-c2cc(C(=O)NCc3ccc(C(F)(F)F)cc3)[nH]n2)c(C)c1	9%	·	16	3%	·	·
O=c1[nH]c(C2CCN(S(=O)(=O)c3ccc4c(c3)OCCO4)CC2)nc2c1nnn2Cc1cccc(F)c1	?	0%	-4	?	26%	5%
Oc1c(C(Nc2ccccn2)c2ccccc2F)ccc2cccnc12 (stereo not drawn)	16µM*	·	·	?	·	·
